# Positions count from the first letter of the chain named.
# Columns and labels:
# Experiment in all cases: PBM; 200 nM protein, PBS
# Settings in all cases: dsDNA, one strand shown
# [1] = target: PITX2 (Homo sapiens, UniProt Q99697 72-157)
# [2] = target: PRRX1 (Homo sapiens, UniProt P54821 80-166)
# [3] = target: HOXA4 (Homo sapiens, UniProt Q00056 201-287, W262R)
# [4] = target: T1, PAX4 (Homo sapiens, UniProt O43316 9-242)
# T1 sequence: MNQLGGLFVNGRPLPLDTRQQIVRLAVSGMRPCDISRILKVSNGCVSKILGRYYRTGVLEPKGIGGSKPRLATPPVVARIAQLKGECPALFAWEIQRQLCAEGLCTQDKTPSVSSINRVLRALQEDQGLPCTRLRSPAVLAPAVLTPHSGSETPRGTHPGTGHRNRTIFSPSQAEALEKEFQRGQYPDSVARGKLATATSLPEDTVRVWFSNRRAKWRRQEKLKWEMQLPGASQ
# [5] = target: HOXA4 (Homo sapiens, UniProt Q00056 201-287, R217L)
# [6] = target: HOXA4 (Homo sapiens, UniProt Q00056 201-287)
# [7] = target: HOXA4 (Homo sapiens, UniProt Q00056 201-287, W262F)
# [8] = target: HOXD13 (Homo sapiens, UniProt P35453 263-343)
# [9] = target: HOXC10 (Homo sapiens, UniProt Q9NYD6 254-340)
# [10] = target: T2, SIX6 (Homo sapiens, UniProt O95475 114-200, L143V)
# T2 sequence: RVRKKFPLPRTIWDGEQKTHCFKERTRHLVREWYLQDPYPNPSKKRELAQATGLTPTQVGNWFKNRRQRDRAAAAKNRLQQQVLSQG
# [11] = target: T3, SIX6 (Homo sapiens, UniProt O95475 114-200, H141N)
# T3 sequence: T2 sequence with H28N, V30L
# [12] = target: T4, SIX6 (Homo sapiens, UniProt O95475 114-200, L143M)
# T4 sequence: T2 sequence with V30M
# [13] = target: T5, SIX6 (Homo sapiens, UniProt O95475 114-200, L143I)
# T5 sequence: T2 sequence with V30I
# [14] = target: T6, SIX6 (Homo sapiens, UniProt O95475 114-200, T165A)
# T6 sequence: T2 sequence with V30L, T52A
# [15] = target: T7, SIX6 (Homo sapiens, UniProt O95475 114-200)
# T7 sequence: T2 sequence with V30L
# [16] = target: HOXA7 (Homo sapiens, UniProt P31268 116-202)
# [17] = target: HOXA7 (Homo sapiens, UniProt P31268 116-202, W177C)
# [18] = target: HOXC10 (Homo sapiens, UniProt Q9NYD6 254-340, K271E)
# [19] = target: HOXD13 (Homo sapiens, UniProt P35453 263-343, T313R)
# [20] = target: HOXD13 (Homo sapiens, UniProt P35453 263-343, T313A)
# Chain of HOXD13 (Homo sapiens, UniProt P35453 263-343, T313A) (P35453 263-343 T313A): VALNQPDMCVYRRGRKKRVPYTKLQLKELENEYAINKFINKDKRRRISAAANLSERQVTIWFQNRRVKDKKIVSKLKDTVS
# Chain of HOXA4 (Homo sapiens, UniProt Q00056 201-287, R217L) (Q00056 201-287 R217L): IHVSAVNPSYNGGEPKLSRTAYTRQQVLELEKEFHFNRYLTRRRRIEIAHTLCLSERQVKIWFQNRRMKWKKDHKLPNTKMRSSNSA
# Chain of HOXD13 (Homo sapiens, UniProt P35453 263-343, T313R) (P35453 263-343 T313R): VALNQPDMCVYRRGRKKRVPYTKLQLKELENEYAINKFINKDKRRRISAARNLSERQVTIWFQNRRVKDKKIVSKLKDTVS
# Chain of HOXA4 (Homo sapiens, UniProt Q00056 201-287) (Q00056 201-287): as the sequence (Q00056 201-287 R217L) above, with L17R counted along it
# Chain of PRRX1 (P54821 80-166): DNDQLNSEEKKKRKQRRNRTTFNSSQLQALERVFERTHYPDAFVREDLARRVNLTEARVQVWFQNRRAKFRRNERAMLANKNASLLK
# Chain of HOXA4 (Homo sapiens, UniProt Q00056 201-287, W262F) (Q00056 201-287 W262F): as the sequence (Q00056 201-287 R217L) above, with L17R, W62F counted along it
# Chain of HOXA7 (Homo sapiens, UniProt P31268 116-202, W177C) (P31268 116-202 W177C): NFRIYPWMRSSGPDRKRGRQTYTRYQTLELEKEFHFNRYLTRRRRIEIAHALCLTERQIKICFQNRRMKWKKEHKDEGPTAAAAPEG
# Chain of HOXA7 (Homo sapiens, UniProt P31268 116-202) (P31268 116-202): as the sequence (P31268 116-202 W177C) above, with C62W counted along it
# Chain of HOXD13 (Homo sapiens, UniProt P35453 263-343) (P35453 263-343): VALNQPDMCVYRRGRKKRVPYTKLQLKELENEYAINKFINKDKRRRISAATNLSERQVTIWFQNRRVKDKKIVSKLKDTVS
# Chain of HOXA4 (Homo sapiens, UniProt Q00056 201-287, W262R) (Q00056 201-287 W262R): as the sequence (Q00056 201-287 R217L) above, with L17R, W62R counted along it
# Chain of HOXC10 (Homo sapiens, UniProt Q9NYD6 254-340) (Q9NYD6 254-340): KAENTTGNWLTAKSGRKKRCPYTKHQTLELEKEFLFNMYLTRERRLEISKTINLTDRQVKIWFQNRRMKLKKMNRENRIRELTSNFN
# Chain of HOXC10 (Homo sapiens, UniProt Q9NYD6 254-340, K271E) (Q9NYD6 254-340 K271E): as the sequence (Q9NYD6 254-340) above, with K18E counted along it
sequence,measurement,setting,value
CGGTCCAA,binding signal,[1],"7.89 upbm affinity estimate (log intensity, higher = more binding, comparable within an allelic series)"
ACGCGCAG,binding signal,[2],"9.2 upbm affinity estimate (log intensity, higher = more binding, comparable within an allelic series)"
CGGGCTCC,binding signal,[3],"9.62 upbm affinity estimate (log intensity, higher = more binding, comparable within an allelic series)"
same,binding signal,[4],"8.72 upbm affinity estimate (log intensity, higher = more binding, comparable within an allelic series)"
same,binding signal,[5],"9.45 upbm affinity estimate (log intensity, higher = more binding, comparable within an allelic series)"
same,binding signal,[6],"9.29 upbm affinity estimate (log intensity, higher = more binding, comparable within an allelic series)"
same,binding signal,[7],"9.68 upbm affinity estimate (log intensity, higher = more binding, comparable within an allelic series)"
same,binding signal,[2],"8.33 upbm affinity estimate (log intensity, higher = more binding, comparable within an allelic series)"
ACCCGGGC,binding signal,[4],"9.14 upbm affinity estimate (log intensity, higher = more binding, comparable within an allelic series)"
AATAAGTG,binding signal,[8],"10.6 upbm affinity estimate (log intensity, higher = more binding, comparable within an allelic series)"
ACCACTTA,binding signal,[9],"10.9 upbm affinity estimate (log intensity, higher = more binding, comparable within an allelic series)"
CACGCGTG,binding signal,[1],"7.84 upbm affinity estimate (log intensity, higher = more binding, comparable within an allelic series)"
same,binding signal,[2],"9.41 upbm affinity estimate (log intensity, higher = more binding, comparable within an allelic series)"
CCCGGCGG,binding signal,[10],"8.98 upbm affinity estimate (log intensity, higher = more binding, comparable within an allelic series)"
same,binding signal,[11],"9.13 upbm affinity estimate (log intensity, higher = more binding, comparable within an allelic series)"
same,binding signal,[12],"9.17 upbm affinity estimate (log intensity, higher = more binding, comparable within an allelic series)"
same,binding signal,[13],"9 upbm affinity estimate (log intensity, higher = more binding, comparable within an allelic series)"
same,binding signal,[14],"9.22 upbm affinity estimate (log intensity, higher = more binding, comparable within an allelic series)"
same,binding signal,[15],"9.12 upbm affinity estimate (log intensity, higher = more binding, comparable within an allelic series)"
CCGGAGCC,binding signal,[3],"9.74 upbm affinity estimate (log intensity, higher = more binding, comparable within an allelic series)"
same,binding signal,[5],"9.76 upbm affinity estimate (log intensity, higher = more binding, comparable within an allelic series)"
same,binding signal,[6],"9.77 upbm affinity estimate (log intensity, higher = more binding, comparable within an allelic series)"
same,binding signal,[7],"9.84 upbm affinity estimate (log intensity, higher = more binding, comparable within an allelic series)"
AATTAGCT,binding signal,[4],"12.2 upbm affinity estimate (log intensity, higher = more binding, comparable within an allelic series)"
same,binding signal,[7],"11.5 upbm affinity estimate (log intensity, higher = more binding, comparable within an allelic series)"
CTAATTGC,binding signal,[3],"10.4 upbm affinity estimate (log intensity, higher = more binding, comparable within an allelic series)"
same,binding signal,[16],"11.4 upbm affinity estimate (log intensity, higher = more binding, comparable within an allelic series)"
same,binding signal,[5],"11.8 upbm affinity estimate (log intensity, higher = more binding, comparable within an allelic series)"
same,binding signal,[6],"13.8 upbm affinity estimate (log intensity, higher = more binding, comparable within an allelic series)"
same,binding signal,[17],"8.67 upbm affinity estimate (log intensity, higher = more binding, comparable within an allelic series)"
same,binding signal,[7],"11.4 upbm affinity estimate (log intensity, higher = more binding, comparable within an allelic series)"
ACGGCTGG,binding signal,[4],"9.44 upbm affinity estimate (log intensity, higher = more binding, comparable within an allelic series)"
GTACTTAA,binding signal,[18],"11.9 upbm affinity estimate (log intensity, higher = more binding, comparable within an allelic series)"
CCAGCCAG,binding signal,[19],"9.41 upbm affinity estimate (log intensity, higher = more binding, comparable within an allelic series)"
same,binding signal,[8],"9.59 upbm affinity estimate (log intensity, higher = more binding, comparable within an allelic series)"
same,binding signal,[20],"9.56 upbm affinity estimate (log intensity, higher = more binding, comparable within an allelic series)"
CCGACCTC,binding signal,[19],"9.52 upbm affinity estimate (log intensity, higher = more binding, comparable within an allelic series)"
same,binding signal,[8],"9.45 upbm affinity estimate (log intensity, higher = more binding, comparable within an allelic series)"
same,binding signal,[20],"9.44 upbm affinity estimate (log intensity, higher = more binding, comparable within an allelic series)"
CCGGTGGC,binding signal,[19],"9.44 upbm affinity estimate (log intensity, higher = more binding, comparable within an allelic series)"
same,binding signal,[8],"9.29 upbm affinity estimate (log intensity, higher = more binding, comparable within an allelic series)"
same,binding signal,[20],"9.43 upbm affinity estimate (log intensity, higher = more binding, comparable within an allelic series)"
ATAATGGG,binding signal,[16],"11.2 upbm affinity estimate (log intensity, higher = more binding, comparable within an allelic series)"
same,binding signal,[17],"8.88 upbm affinity estimate (log intensity, higher = more binding, comparable within an allelic series)"
CCTGGGCC,binding signal,[9],"10.1 upbm affinity estimate (log intensity, higher = more binding, comparable within an allelic series)"
same,binding signal,[18],"9.99 upbm affinity estimate (log intensity, higher = more binding, comparable within an allelic series)"
CCGACGCC,binding signal,[16],"8.58 upbm affinity estimate (log intensity, higher = more binding, comparable within an allelic series)"
same,binding signal,[17],"8.45 upbm affinity estimate (log intensity, higher = more binding, comparable within an allelic series)"
CGTGCACG,binding signal,[2],"9.56 upbm affinity estimate (log intensity, higher = more binding, comparable within an allelic series)"
CGGTCGGC,binding signal,[1],"7.99 upbm affinity estimate (log intensity, higher = more binding, comparable within an allelic series)"
GCTGGGCC,binding signal,[4],"9.06 upbm affinity estimate (log intensity, higher = more binding, comparable within an allelic series)"

# Source: paper PMC11006913
